Consider eight sequences from publication PMC7862700, “An all-to-all approach to the identification of sequence-specific readers for epigenetic DNA modifications on cytosine”.

Experiment in all cases: DAPPL (digital affinity profiling via proximity ligation, sequencing); 10 mM Tris-HCl pH 7.5, 50 mM NaCl, 1 mM DTT, 4% glycerol, room temperature, 30 min; GST-TFs on glutathione beads, 16-mer random dsDNA library, 0.1% formaldehyde crosslink after washing; high values mean tight binding
What all share (settings): protein: recombinant; tags: N-terminal GST; dsDNA, one strand shown

The target in one assay is T1, ERF (Homo sapiens, UniProt P50548 1-548).
T1 sequence: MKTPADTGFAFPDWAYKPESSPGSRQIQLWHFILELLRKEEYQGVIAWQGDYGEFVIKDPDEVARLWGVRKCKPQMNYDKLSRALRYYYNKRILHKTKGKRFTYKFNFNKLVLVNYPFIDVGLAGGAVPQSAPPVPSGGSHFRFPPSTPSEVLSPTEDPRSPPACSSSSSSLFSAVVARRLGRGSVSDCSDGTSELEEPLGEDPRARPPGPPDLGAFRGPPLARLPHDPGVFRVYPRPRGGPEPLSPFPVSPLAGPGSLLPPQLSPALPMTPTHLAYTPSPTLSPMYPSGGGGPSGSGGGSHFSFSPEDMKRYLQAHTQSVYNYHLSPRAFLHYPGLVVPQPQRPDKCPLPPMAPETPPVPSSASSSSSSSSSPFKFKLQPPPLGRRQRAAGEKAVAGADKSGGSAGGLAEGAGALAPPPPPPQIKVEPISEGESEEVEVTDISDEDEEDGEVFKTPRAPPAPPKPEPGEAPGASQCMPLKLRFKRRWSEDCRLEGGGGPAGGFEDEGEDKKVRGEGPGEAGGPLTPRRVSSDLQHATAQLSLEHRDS
In outline:
(§1)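 Human transcription factors carrying a GST fusion were produced in yeast, bound to glutathione beads, tagged with DNA barcodes and pooled together with a tag-only sample. Each pool was held with 200 nmole of a random double-stranded 16-mer DNA library in Tris/NaCl/DTT/glycerol buffer for 30 min at room temperature, then washed, crosslinked in 0.1% formaldehyde, proximity-ligated with BsaI/T4 ligase (1 h, 37 °C), PCR-amplified and sequenced on an Illumina NextSeq500. Binding signal is the read frequency of each hexamer for a given factor divided by its frequency in the tag-only sample.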

Another assay has as its target T2, ETV3L (Homo sapiens, UniProt Q6ZN32 1-361).
T2 sequence: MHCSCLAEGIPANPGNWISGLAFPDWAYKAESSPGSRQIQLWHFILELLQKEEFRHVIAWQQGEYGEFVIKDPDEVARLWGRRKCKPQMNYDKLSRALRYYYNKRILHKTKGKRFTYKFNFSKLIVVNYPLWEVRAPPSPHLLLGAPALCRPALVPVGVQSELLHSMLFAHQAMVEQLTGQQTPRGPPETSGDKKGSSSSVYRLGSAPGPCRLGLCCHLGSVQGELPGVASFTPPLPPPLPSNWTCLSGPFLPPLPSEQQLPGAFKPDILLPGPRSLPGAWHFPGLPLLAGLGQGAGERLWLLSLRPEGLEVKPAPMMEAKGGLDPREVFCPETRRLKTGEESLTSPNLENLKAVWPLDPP
In outline:
as §1

In a further assay the target is T3, ETS2 (Homo sapiens, UniProt P15036 1-469).
T3 sequence: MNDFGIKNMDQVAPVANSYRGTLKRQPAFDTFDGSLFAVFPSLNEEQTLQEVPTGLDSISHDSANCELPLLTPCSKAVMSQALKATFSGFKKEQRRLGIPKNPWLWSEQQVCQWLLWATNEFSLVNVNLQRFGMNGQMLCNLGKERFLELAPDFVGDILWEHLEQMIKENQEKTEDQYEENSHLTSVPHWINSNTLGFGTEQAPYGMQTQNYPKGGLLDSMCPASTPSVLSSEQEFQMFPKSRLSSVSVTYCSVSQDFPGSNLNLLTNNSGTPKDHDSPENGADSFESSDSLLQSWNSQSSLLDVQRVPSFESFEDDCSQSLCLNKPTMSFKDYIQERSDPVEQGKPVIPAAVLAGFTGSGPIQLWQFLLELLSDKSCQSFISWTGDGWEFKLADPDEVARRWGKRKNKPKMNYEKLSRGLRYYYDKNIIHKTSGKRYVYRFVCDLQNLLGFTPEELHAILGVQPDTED
An outline of the steps:
as §1

The next assay addresses T4, SPDEF (Homo sapiens, UniProt O95238 1-335).
T4 sequence: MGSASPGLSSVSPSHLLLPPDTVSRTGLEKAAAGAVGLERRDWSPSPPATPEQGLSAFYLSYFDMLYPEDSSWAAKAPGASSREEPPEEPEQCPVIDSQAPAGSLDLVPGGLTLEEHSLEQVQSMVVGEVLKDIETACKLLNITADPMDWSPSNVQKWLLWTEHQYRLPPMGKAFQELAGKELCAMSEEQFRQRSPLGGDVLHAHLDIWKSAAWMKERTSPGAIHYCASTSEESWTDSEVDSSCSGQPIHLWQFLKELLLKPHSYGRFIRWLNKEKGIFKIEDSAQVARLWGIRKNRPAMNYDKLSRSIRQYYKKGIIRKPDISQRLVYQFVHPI
An outline of the steps: as §1

A further assay deals with T5, ETV7 (Homo sapiens, UniProt Q9Y603 1-341).
T5 sequence: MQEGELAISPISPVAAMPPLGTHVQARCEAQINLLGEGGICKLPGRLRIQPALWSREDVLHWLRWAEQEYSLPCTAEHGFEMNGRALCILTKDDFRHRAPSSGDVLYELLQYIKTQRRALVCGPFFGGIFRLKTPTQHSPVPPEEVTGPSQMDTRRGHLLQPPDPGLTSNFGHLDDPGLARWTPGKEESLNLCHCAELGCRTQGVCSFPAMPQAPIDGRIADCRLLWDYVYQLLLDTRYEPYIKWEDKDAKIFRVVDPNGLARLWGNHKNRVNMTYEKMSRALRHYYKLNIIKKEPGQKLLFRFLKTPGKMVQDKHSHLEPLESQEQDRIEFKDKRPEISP
An outline of the steps:
as §1

In another assay the target is T6, ELF5 (Homo sapiens, UniProt Q9UKW6-2 1-255).
T6 sequence: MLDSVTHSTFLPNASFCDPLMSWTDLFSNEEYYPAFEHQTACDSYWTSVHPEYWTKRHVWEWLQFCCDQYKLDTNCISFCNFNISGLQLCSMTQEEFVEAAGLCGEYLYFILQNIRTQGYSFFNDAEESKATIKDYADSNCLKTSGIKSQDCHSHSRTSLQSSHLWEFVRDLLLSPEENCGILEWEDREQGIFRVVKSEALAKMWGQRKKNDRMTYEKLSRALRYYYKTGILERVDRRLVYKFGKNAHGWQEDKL
An outline of the steps: as §1

The target in a further assay is T7, ETV3 (Homo sapiens, UniProt P41162-2 1-143).
T7 sequence: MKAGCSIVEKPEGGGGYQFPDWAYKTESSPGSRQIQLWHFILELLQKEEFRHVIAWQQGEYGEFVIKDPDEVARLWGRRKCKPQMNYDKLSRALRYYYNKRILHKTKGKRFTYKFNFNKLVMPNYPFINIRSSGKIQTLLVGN
In outline: as §1

For a further assay, the target named is ETV6 (Homo sapiens, UniProt P41212 1-452). An outline of the steps:
as §1

Chain of ETV6 (P41212 whole entry): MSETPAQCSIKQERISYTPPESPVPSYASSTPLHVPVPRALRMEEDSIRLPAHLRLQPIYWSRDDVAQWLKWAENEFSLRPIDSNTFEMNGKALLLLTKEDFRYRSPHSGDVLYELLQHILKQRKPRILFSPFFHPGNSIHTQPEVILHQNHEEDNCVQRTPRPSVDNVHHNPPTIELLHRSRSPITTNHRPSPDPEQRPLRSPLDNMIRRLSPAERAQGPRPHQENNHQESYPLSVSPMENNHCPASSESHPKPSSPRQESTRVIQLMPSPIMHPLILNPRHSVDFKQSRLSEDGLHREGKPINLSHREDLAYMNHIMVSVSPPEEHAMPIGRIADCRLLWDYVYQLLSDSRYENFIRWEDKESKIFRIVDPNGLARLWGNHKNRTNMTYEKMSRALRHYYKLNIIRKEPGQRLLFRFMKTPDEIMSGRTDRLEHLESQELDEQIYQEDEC

Turning to GATATG, the binding signal in the assay with ERF is 1.09 fold enrichment (6-mer frequency, TF over GST control); with ETV3L, 1.08 fold enrichment (6-mer frequency, TF over GST control); in the assay with ETS2, 1.18 fold enrichment (6-mer frequency, TF over GST control); with SPDEF, 1.24 fold enrichment (6-mer frequency, TF over GST control); with ETV7, 1.07 fold enrichment (6-mer frequency, TF over GST control); with ELF5, 1.14 fold enrichment (6-mer frequency, TF over GST control). Also, the binding signal in the assay with ETV3 was 1.12 fold enrichment (6-mer frequency, TF over GST control); with ETV6 it was 1.04 fold enrichment (6-mer frequency, TF over GST control).
Take TTTGGA: the binding signal in the assay with ERF was 1.2 fold enrichment (6-mer frequency, TF over GST control); with ETV3L, 1.21 fold enrichment (6-mer frequency, TF over GST control); in the assay with ETS2, 1.19 fold enrichment (6-mer frequency, TF over GST control); with SPDEF, 1.23 fold enrichment (6-mer frequency, TF over GST control); with ETV7, 1.3 fold enrichment (6-mer frequency, TF over GST control); with ELF5, 1.15 fold enrichment (6-mer frequency, TF over GST control). The binding signal was 1.19 fold enrichment (6-mer frequency, TF over GST control) with ETV3 and 1.15 fold enrichment (6-mer frequency, TF over GST control) with ETV6.
As to TCCCGC, the binding signal with ERF was 1.47 fold enrichment (6-mer frequency, TF over GST control); in the assay with ETV3L it was 1.44 fold enrichment (6-mer frequency, TF over GST control); with ETS2, 1.34 fold enrichment (6-mer frequency, TF over GST control); with SPDEF, 1.5 fold enrichment (6-mer frequency, TF over GST control); with ETV7, 1.65 fold enrichment (6-mer frequency, TF over GST control); in the assay with ELF5, 1.59 fold enrichment (6-mer frequency, TF over GST control). Further, the binding signal with ETV3 is 1.37 fold enrichment (6-mer frequency, TF over GST control); with ETV6, 1.5 fold enrichment (6-mer frequency, TF over GST control).
As for TGCATT, the binding signal was 1.45 fold enrichment (6-mer frequency, TF over GST control) in the assay with ERF; 1.39 fold enrichment (6-mer frequency, TF over GST control) with ETV3L; 1.34 fold enrichment (6-mer frequency, TF over GST control) with ETS2; 1.41 fold enrichment (6-mer frequency, TF over GST control) with SPDEF; 1.22 fold enrichment (6-mer frequency, TF over GST control) with ETV7; 1.25 fold enrichment (6-mer frequency, TF over GST control) with ELF5. Moreover, the binding signal was 1.34 fold enrichment (6-mer frequency, TF over GST control) with ETV3 and 1.35 fold enrichment (6-mer frequency, TF over GST control) with ETV6.
With CGAATT, the binding signal with ERF is 1.28 fold enrichment (6-mer frequency, TF over GST control); in the assay with ETV3L it was 1.28 fold enrichment (6-mer frequency, TF over GST control); in the assay with ETS2, 1.14 fold enrichment (6-mer frequency, TF over GST control); in the assay with SPDEF it was 1.28 fold enrichment (6-mer frequency, TF over GST control); in the assay with ETV7, 1.31 fold enrichment (6-mer frequency, TF over GST control); in the assay with ELF5, 1.17 fold enrichment (6-mer frequency, TF over GST control). Besides, the binding signal with ETV3 is 1.22 fold enrichment (6-mer frequency, TF over GST control); with ETV6, 1.08 fold enrichment (6-mer frequency, TF over GST control).
Take TGTCCT: the binding signal was 1.5 fold enrichment (6-mer frequency, TF over GST control) in the assay with ERF; 1.58 fold enrichment (6-mer frequency, TF over GST control) in the assay with ETV3L; 1.47 fold enrichment (6-mer frequency, TF over GST control) with ETS2; 1.79 fold enrichment (6-mer frequency, TF over GST control) in the assay with SPDEF; 1.4 fold enrichment (6-mer frequency, TF over GST control) in the assay with ETV7; 1.7 fold enrichment (6-mer frequency, TF over GST control) with ELF5. Also, the binding signal is 1.47 fold enrichment (6-mer frequency, TF over GST control) with ETV3 and 1.25 fold enrichment (6-mer frequency, TF over GST control) with ETV6.
Regarding CGAGCA, the binding signal was 1.17 fold enrichment (6-mer frequency, TF over GST control) with ERF; 1.13 fold enrichment (6-mer frequency, TF over GST control) with ETV3L; 1.06 fold enrichment (6-mer frequency, TF over GST control) in the assay with ETS2; 1.18 fold enrichment (6-mer frequency, TF over GST control) in the assay with SPDEF; 1.06 fold enrichment (6-mer frequency, TF over GST control) with ETV7; 1.03 fold enrichment (6-mer frequency, TF over GST control) with ELF5. Moreover, the binding signal was 1.04 fold enrichment (6-mer frequency, TF over GST control) in the assay with ETV3 and 1.06 fold enrichment (6-mer frequency, TF over GST control) in the assay with ETV6.
Take ATAGCA: the binding signal is 1.24 fold enrichment (6-mer frequency, TF over GST control) with ERF; 1.19 fold enrichment (6-mer frequency, TF over GST control) with ETV3L; 1.22 fold enrichment (6-mer frequency, TF over GST control) in the assay with ETS2; 1.12 fold enrichment (6-mer frequency, TF over GST control) in the assay with SPDEF; 1.06 fold enrichment (6-mer frequency, TF over GST control) with ETV7; 1.16 fold enrichment (6-mer frequency, TF over GST control) with ELF5. Besides, the binding signal is 1.19 fold enrichment (6-mer frequency, TF over GST control) with ETV3 and 1.18 fold enrichment (6-mer frequency, TF over GST control) with ETV6.
